This is an account of results in PubChem BioAssay (NCATS).

SMILES strings stand for the structures. Results filed as inconclusive are left out. The source made the active and inactive calls. Unless noted, calls come from the whole dose curve; as a rule, active = well fitted curve in the direction sought with a large enough effect; inconclusive = small, poorly fitted or top-dose-only effect, or another doubt; inactive = no such curve, though single readings can be large; an effect the other way counts as inactive or inconclusive.

Assay [1] in a line: AP1 Signaling Pathway (AID 357; active = well fitted curve in either direction with a large enough effect, not every such curve was filed as active;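 note: ME-180 reporter cells stimulated with EGF at its EC50 level; % is set by controls: 0 for no effect and ±100 for the full control effect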). The method, boiled down:
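First, ME-180 AP-1-bla cells were cultured overnight at 37 °C in low-serum Opti-MEM. Next, titrated compounds with EC50 EGF were incubated 5 hours. Finally, CCF4 was added for 2.5 hours and the 460/530 nm ratio recorded.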

Assay [2] is described as follows: NFAT Signaling Pathway (AID 444; active = well fitted curve in either direction with a large enough effect, not every such curve was filed as active;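 note: carbachol stimulus at about its EC50 of 1 µM final; % is set by controls: 0 for no effect and ±100 for the full control effect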). The settings on record: Jurkat NFAT-bla M1, carbachol, beta-lactamase ratio, 5 h; at 17.2 µM (top of the series) unless noted. The method, boiled down: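 Jurkat cells with NFAT-driven β-lactamase reporter and co-expressed M1 receptor, stimulated with carbachol (final 1 uM, ~EC50), compound titration, 5 h at 37 °C. CCF4 loaded 1 h at RT; 460/530 nm ratio gave %activity and AC50.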

The nature of assay [3]: Stat Signaling Pathway (AID 446; active = well fitted curve in either direction with a large enough effect, not every such curve was filed as active;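 note: ME-180 cervical cancer cells given 40 pM IL-6 alongside compound; SIE-controlled beta-lactamase reporter measured as 460/530 nm FRET emission ratio; % is set by controls: 0 for no effect and ±100 for the full control effect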). The method, boiled down: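 Overnight-plated ME-180 cells bearing a STAT Inducible Element beta-lactamase reporter; 5 h co-exposure to compound and 40 pM IL-6; values normalized to 300 pM IL-6 and 125 nM JAK inhibitor controls.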
Assay [4] concerns the target Glucocorticoid receptor (Homo sapiens) (UniProt P04150). The assay is described as follows: GR-GFP Redistribution (AID 450;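 active = compounds whose dose series gives a full or clear partial fitted curve of increased nuclear translocation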; note: potency is the fitted concentration of half-maximal effect). As to conditions: U2OS GR-GFP nuclear translocation, laser cytometry, 2 h.
The target is the same in assay [5]. Nature of the assay: GR-EFC Redistribution (AID 451; calls by dose curve; note: potency is the fitted concentration of half-maximal effect). The settings on record: CHO-K1 GR-EFC translocation, beta-gal luminescence, 2 h. The procedure, abridged: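 CHO-K1 cells expressing nuclear EA and GR-ED fragments of b-gal; compounds titrated up to 46 uM final, 2 h at 37 C. GR nuclear translocation read as complemented b-gal luminescence after 1 h RT detection.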

Assay [6] concerns the target Mitogen-activated protein kinase 10 (Mus musculus) (UniProt Q61831). The assay is described as follows: JNK3 AlphaScreen Assay (AID 530; active = well fitted curve in either direction with a large enough effect, not every such curve was filed as active;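 note: kinase came from lysate of stimulated human HepG2 cells; signal reports phosphorylation of biotinylated GST-cJun 1-79 at Ser73 with 10 µM ATP; % is set by controls: 0 for no effect and ±100 for the full control effect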). The procedure, abridged:
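HepG2 lysate (IL-1b/TNFa pre-activated) + biotin-GST-cJun 1-79 + anti-pSer73 cJun; cpd titration, 15 min RT; ATP 10 uM start; Tris pH 7.6, MgCl2, DTT, vanadate; beads in EDTA buffer; AlphaScreen.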
(Bead proximity is the source of the signal in Alpha formats.)

In assay [7] the target is 3',5'-cyclic-AMP phosphodiesterase 4B (Homo sapiens) (UniProt Q07343). Nature of the assay: qHTS Assay for Inhibitors of PDE-IV (AID 607; active = well fitted activation curve with a large enough effect in the main read-out, with a control signal flat, not every such curve was filed as active; note: % of control where 0% means no effect). The method, boiled down: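 Live HEK293 cells with a modified cyclic nucleotide-gated (CNG) channel report intracellular cAMP via membrane-potential dye fluorescence (ex 535/em 590 nm). Endogenous PDE-IV was targeted. Compounds were tested at up to 22.9 uM final; RO 20-1724 100 uM served as control.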
Background: qHTS replaces the single test concentration by a dilution series.

The nature of assay [8]: qHTS Assay for Lipid Storage Modulators (AID 1519; calls by dose curve). The settings on record: Drosophila S3 cells, BODIPY lipid droplet/cell ratio, laser cytometry, cells loaded with oleic acid; for activity change, negative = inhibition: at 25.7 µM (top of the series). The method, boiled down:
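Cells seeded at 5,000 per well were treated with compounds over a concentration series and loaded with oleic acid (400 uM, as added). Lipid droplet fluorescence (488 nm excitation, 500-530 nm channel) was read by laser-scanning cytometry and normalized to 20 uM Triacsin C.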

Assay [9] concerns the target ATP-dependent 6-phosphofructokinase (Trypanosoma brucei brucei) (UniProt O15648). The assay is described as follows: qHTS Assay to Find Inhibitors of T. brucei phosphofructokinase: hit validation (AID 492961). The procedure, abridged:
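Compounds titrated; %activity normalized to 0x and 1x enzyme controls, curve-fitted. Readout: ADP-Glo luminescence after 45 min room-temperature reaction of 1.25 nM PFK, 0.1 mM ATP, 0.5 mM F6P, pH 8.0.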

Assay [10] deals with Ubiquitin carboxyl-terminal hydrolase 1 (Homo sapiens) (UniProt O94782). Nature of the assay: Inhibitors of USP1/UAF1: Pilot qHTS (AID 504865).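 Note: rhodamine fluorescence freed from ubiquitin-rhodamine substrate followed over time; top concentration of the series differs between compounds; % is set by controls: 0 for no effect and ±100 for the full control effect; nearly all actives have a fitted effect of over 35% in size.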 The method, boiled down: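 1nM USP1/UAF1 + cpd, 15 min RT; start w/ Ub-Rho 150nM final; kinetic FL 480/540 nm, 6 reads q60 s. Buffer 50mM HEPES pH 7.8, 0.5mM EDTA, 1mM TCEP, 0.01% Tween-20, 0.1 mg/ml BSA.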
In assay [11] the target is Luciferin 4-monooxygenase (Photinus pyralis) (UniProt P08659). Nature of the assay: Biochemical firefly luciferase enzyme assay for NPC (AID 624030).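 Note: purified P. pyralis luciferase at 10 nM with luciferin and ATP substrate; 0% = DMSO and -100% = full luciferase inhibition by PTC124 control; nearly all actives have a fitted effect of over 70% in size.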 The method, boiled down: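 Purified P. pyralis luciferase at 10 nM in 50 mM Tris Acetate (final), luminescence read within 5 minutes of enzyme addition to compounds. Activity normalised to PTC124 versus DMSO; concentration-response curves classed by r2, magnitude and activity.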

The nature of assay [12]: qHTS profiling for inhibitors of Plasmodium falciparum proliferation (AID 504749).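 For activity, negative = inhibition: 0% = DMSO vehicle and full inhibition = artemisinin control.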 Note: nearly all actives have a fitted effect of over 60% in size. Note: potency is the fitted concentration of half-maximal effect. As to conditions: P. falciparum in erythrocytes, SYBR Green DNA, 72 h. The method, boiled down:
(§1)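 SYBR Green fluorescence (ex 485 nm, em 535 nm) reports parasite DNA after 72 h compound exposure of infected red cells at 0.3% parasitemia, 2.5% hematocrit; signal normalized to 0.29 uM artemisinin and vehicle wells.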

The next assay relates to C2A. The description is as above. As to conditions: P. falciparum in erythrocytes, SYBR Green DNA, 72 h; series mostly up to 12.8 µM. The procedure, abridged:
as §1

The test system of the next assay is CP217. The assay is described as above. The settings on record: P. falciparum in erythrocytes, SYBR Green DNA, 72 h; series mostly up to 12.8 µM. The method, boiled down:
as §1

For a further assay, the system named is CP238. Described as above. The settings on record: P. falciparum in erythrocytes, SYBR Green DNA, 72 h; series mostly up to 12.8 µM. The method, boiled down: as §1
The next assay concerns CP250. The assay is described as above. The settings on record: P. falciparum in erythrocytes, SYBR Green DNA, 72 h; series mostly up to 12.8 µM. The method, boiled down: as §1
For the next assay, the system named is CP252. Described as above. The settings on record: P. falciparum in erythrocytes, SYBR Green DNA, 72 h; series mostly up to 12.8 µM. The method, boiled down:
as §1

Another assay concerns FAB9. The description is as above. The settings on record: P. falciparum in erythrocytes, SYBR Green DNA, 72 h; series mostly up to 12.8 µM. The procedure, abridged:
as §1

A further assay deals with HB3. The assay is described as above. As to conditions: P. falciparum in erythrocytes, SYBR Green DNA, 72 h; series mostly up to 12.8 µM. The procedure, abridged:
as §1

For another assay, the system named is SC27B. The description is as above. As to conditions: P. falciparum in erythrocytes, SYBR Green DNA, 72 h; series mostly up to 12.8 µM. The method, boiled down:
as §1

[13] abbreviates: measured here: cell count channel max response.
The mark [14] stands for this setting: measured here: lipid channel max response.
The mark [15] stands for this setting: at 12.8 µM (top of the series), parasite line A.

Sequence of 3',5'-cyclic-AMP phosphodiesterase 4B (Homo sapiens) (Q07343 whole entry, looked up): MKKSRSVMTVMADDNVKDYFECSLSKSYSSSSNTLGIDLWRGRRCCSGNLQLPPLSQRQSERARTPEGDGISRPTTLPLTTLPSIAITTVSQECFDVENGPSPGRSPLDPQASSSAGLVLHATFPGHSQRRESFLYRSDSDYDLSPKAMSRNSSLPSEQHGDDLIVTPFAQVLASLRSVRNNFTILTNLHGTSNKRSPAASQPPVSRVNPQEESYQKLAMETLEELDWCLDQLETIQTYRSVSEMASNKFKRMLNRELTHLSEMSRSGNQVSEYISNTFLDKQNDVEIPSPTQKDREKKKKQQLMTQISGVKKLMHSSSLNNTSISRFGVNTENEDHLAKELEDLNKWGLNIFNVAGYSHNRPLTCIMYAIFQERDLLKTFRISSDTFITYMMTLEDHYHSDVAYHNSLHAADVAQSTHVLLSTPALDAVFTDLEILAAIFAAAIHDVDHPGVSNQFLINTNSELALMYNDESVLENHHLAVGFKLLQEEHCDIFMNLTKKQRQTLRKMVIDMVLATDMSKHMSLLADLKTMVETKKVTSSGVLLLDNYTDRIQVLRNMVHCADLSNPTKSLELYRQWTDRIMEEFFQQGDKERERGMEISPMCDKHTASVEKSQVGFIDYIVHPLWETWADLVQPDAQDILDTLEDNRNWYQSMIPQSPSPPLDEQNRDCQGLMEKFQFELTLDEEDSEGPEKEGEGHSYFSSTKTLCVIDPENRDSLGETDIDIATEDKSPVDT
Sequence of Luciferin 4-monooxygenase (Photinus pyralis) (P08659 whole entry, looked up): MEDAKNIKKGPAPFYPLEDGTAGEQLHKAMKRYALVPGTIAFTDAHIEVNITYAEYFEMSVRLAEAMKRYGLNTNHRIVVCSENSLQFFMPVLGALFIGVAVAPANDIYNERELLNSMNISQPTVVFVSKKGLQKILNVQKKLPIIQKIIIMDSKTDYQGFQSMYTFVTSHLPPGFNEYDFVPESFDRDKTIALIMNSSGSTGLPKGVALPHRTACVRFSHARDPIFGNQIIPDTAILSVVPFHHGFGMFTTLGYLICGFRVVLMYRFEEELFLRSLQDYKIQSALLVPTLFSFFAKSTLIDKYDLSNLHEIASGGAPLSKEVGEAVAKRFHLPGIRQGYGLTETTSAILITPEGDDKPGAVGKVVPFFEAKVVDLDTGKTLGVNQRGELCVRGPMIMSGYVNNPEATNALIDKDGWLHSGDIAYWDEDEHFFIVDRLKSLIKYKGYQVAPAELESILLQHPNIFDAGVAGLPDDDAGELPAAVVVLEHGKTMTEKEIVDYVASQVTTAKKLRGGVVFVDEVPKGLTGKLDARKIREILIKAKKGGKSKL
Sequence of Ubiquitin carboxyl-terminal hydrolase 1 (Homo sapiens) (O94782 whole entry, looked up): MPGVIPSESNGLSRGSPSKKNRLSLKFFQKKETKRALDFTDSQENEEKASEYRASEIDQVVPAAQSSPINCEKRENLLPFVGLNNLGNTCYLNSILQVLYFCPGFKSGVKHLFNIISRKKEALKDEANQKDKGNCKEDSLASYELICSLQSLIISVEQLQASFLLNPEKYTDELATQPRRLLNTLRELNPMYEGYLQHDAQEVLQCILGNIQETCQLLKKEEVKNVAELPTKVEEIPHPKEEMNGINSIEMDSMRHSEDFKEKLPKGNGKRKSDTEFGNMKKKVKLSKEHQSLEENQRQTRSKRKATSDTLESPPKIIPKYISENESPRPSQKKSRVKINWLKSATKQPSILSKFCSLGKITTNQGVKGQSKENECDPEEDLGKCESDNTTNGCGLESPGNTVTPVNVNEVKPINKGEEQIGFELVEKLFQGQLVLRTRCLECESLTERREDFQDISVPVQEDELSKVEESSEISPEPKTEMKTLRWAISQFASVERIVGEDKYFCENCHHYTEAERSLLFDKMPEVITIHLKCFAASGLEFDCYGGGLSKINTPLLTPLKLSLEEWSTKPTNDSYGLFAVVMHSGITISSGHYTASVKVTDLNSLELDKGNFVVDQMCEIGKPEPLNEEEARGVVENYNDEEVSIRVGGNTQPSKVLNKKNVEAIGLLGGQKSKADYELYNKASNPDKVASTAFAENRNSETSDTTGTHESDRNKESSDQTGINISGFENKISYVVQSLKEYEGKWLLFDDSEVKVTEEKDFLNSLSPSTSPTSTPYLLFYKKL
Sequence of ATP-dependent 6-phosphofructokinase (Trypanosoma brucei brucei) (O15648 whole entry, looked up): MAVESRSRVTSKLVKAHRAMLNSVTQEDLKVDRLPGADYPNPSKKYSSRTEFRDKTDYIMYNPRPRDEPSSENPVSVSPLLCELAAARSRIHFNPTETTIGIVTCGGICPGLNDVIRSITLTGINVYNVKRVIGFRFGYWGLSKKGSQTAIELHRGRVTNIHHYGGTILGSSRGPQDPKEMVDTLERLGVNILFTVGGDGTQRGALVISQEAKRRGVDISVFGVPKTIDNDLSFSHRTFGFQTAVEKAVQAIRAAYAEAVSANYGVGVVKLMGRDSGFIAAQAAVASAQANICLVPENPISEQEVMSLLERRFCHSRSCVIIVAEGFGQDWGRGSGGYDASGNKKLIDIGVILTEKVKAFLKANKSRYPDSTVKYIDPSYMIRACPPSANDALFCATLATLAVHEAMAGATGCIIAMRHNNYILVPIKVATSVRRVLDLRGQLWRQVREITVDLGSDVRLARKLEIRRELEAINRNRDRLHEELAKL
Sequence of Glucocorticoid receptor (Homo sapiens) (P04150 whole entry, looked up, the tested form may be a part): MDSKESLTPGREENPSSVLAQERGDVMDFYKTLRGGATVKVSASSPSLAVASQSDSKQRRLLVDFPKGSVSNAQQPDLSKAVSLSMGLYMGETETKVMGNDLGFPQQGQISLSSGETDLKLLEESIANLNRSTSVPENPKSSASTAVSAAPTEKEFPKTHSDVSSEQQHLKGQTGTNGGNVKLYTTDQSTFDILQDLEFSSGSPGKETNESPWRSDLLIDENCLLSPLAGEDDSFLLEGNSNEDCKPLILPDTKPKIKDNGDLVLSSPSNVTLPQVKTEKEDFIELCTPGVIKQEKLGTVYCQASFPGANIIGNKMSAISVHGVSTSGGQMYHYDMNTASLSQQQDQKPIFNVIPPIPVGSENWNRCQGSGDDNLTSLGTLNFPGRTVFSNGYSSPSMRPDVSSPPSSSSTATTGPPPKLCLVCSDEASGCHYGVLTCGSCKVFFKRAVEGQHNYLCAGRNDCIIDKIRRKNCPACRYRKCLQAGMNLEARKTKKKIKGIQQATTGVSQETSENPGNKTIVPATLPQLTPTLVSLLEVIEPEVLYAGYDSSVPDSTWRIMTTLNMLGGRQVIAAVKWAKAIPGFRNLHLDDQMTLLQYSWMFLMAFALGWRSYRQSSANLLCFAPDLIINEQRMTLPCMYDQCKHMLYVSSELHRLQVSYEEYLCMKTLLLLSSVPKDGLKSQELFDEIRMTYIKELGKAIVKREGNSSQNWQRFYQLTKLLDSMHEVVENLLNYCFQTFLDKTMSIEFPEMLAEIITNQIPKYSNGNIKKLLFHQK

As to `CN[C@H]1[C@H](O)[C@@H](O[C@@H]2[C@H](O)[C@@H](O[C@H]3OC(CN)=CC[C@H]3N)[C@@H](N)C[C@H]2N)OC[C@@]1(C)O`, the compound was classed as inactive in assay [1], in [3], in assay [7] and in [9]. Further, the activity change, negative = inhibition in assay [2] is -17.3% (inactive); in [8] it was 0.656% (inactive). Besides, the Potency in [4] and in [5] was > 20.6 µM (inactive) each time. Besides, the Potency result (in assay [6]; in assay [10]; in assay [11]; in the assay on C2A; in the assay with CP217; in the assay on CP238) was “inactive” throughout. Further, the Potency entry in the assay on CP250, in the assay on CP252, with FAB9, in the assay with HB3 and in the assay on SC27B was “inactive” each time. For the same compound, the results for the max response in [8] (setting [13]) and in [8] (setting [14]) were -1.73% and -0.476%, respectively. Further, the activity, negative = inhibition in assay [12] (setting [15]) is 3.71% (inactive); in [12] (at 12.8 µM (top of the series), parasite line B) it was 6.19% (inactive).

Take `O[C@@](CCN1CCCC1)(c1ccccc1)C1CCCCC1`: the compound was called inactive in assay [1], in assay [3] and in [9]. The activity change, negative = inhibition in assay [2] was -61.1% (active); in assay [8], -0.986% (inactive). Also, the Potency in assay [4] and in assay [5] was > 20.6 µM (inactive) throughout. The Potency entry (in assay [6]; in [10]; in assay [11]; in the assay with C2A; with CP217; in the assay on CP238) was “inactive” in each case. In addition, the Potency result with CP250, in the assay on CP252, in the assay on FAB9, with HB3 and in the assay on SC27B was “inactive” in each case. Moreover, the max response in assay [8] (setting [13]) is -8.38%; in assay [8] (setting [14]) it was -9.51%. Further, the activity, negative = inhibition in [12] (setting [15]) was -9.23% (inactive).

Take `Clc1ccc(CC[C@H](Cn2ccnc2)Sc2c(Cl)cccc2Cl)cc1`: the call in assay [1], in assay [3] and in assay [9] was inactive. For the same compound, the Potency in [4] was > 20.6 µM (inactive); in [5], > 20.6 µM (inactive); in the assay on CP217, 3.55 µM (active); with HB3 it was 3.55 µM (active); in the assay on SC27B it was 3.98 µM (active). The Potency result in assay [6] and in assay [11] was “inactive” throughout. The activity change, negative = inhibition in [8] was 3.47% (inactive). In addition, the max response is -3.86% in [8] (setting [13]) and -6.78% in assay [8] (setting [14]).

Turning to `CN(C)CCO[C@@H](c1ccc(Cl)cc1)c1ccccn1`, the call in assay [1] and in assay [7] was inactive. Also, the Potency in assay [4] and in [5] was > 20.6 µM (inactive) each time. In addition, the Potency result in [6] and in assay [10] was “inactive” in each case. Further, in assay [8], the activity change, negative = inhibition is -4.98% (inactive). Further, the max response in assay [8] (setting [13]) is -21.7%; in assay [8] (setting [14]), -26%.

On to `C#C[C@@]1(O)CC[C@@H]2[C@@H]3CCC4=CC(=O)CC[C@@H]4[C@H]3CC[C@]21CC`, for which the compound was called inactive in assay [1], in [3] and in assay [7]. Also, the Potency in assay [4] is 0.0832 µM (active); in [5], > 20.6 µM (inactive). Further, the Potency result in assay [6] and in assay [10] was “inactive” each time. In addition, in [8], the activity change, negative = inhibition was -1.97% (inactive). Moreover, the max response in assay [8] (setting [13]) was -10.3%; in assay [8] (setting [14]) it was -10.4%.

For `CC(=O)O[C@H]1C[C@@]2(C)[C@H](C[C@@H](O)[C@H]3[C@@]4(C)CC[C@@H](O)[C@@H](C)[C@H]4CC[C@@]32C)C1=C(CCC=C(C)C)C(=O)O`, the call in assay [1], in assay [3], in assay [7] and in assay [9] was inactive. Further, the activity change, negative = inhibition in assay [2] was -11.2% (inactive); in [8] it was -3.43% (inactive). The Potency in assay [4] and in [5] was > 20.6 µM (inactive) each time. Moreover, the Potency entry (in assay [6]; in assay [10]; in assay [11]; in the assay with C2A; with CP217; in the assay with CP238) was “inactive” throughout. The Potency result in the assay with CP250, with CP252, with FAB9, with HB3 and in the assay on SC27B was “inactive” in each case. In addition, the values for the max response in [8] (setting [13]) and in [8] (setting [14]) were -3.61% and -6.42%, respectively. The activity, negative = inhibition in assay [12] (at 28.7 µM (top of the series), parasite line A) was 7.93% (inactive); in assay [12] (at 28.7 µM (top of the series), parasite line B), 2.16% (inactive).
